Assay outcomes deposited in PubChem BioAssay by National Center for Advancing Translational Sciences (NCATS).
DRD3 antagonist: blocks the human D3 dopamine receptor | P35462 | D3R cells, DiscoveRx beta-arrestin luminescence, antagonist mode; stronger effect = lower value | max response, negative = inhibition, % | 360,000 compounds, 2.5% hits | AID 652054; in the data active means max response below about -50%; inconclusive means no clear call, values can overlap the other calls; further: on the % scale 0 is the no-effect control and ±100 the full control effect
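Cells plated overnight at 1500 cells/well, then exposed to library compounds with dopamine controls for 90 minutes at 37 degrees C. DiscoveRx reagent added for 30–60 minutes at room temperature; luminescence read, quantitative HTS format.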
D3 ag: activates the human D3 dopamine receptor | 410,000 compounds, 0.58% hits | D3R DiscoveRx beta-arrestin cells, luminescence, 90 min | P35462 | max activation, %; in the data active means max activation above about 30%; further: 0% is about no effect
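Cells at 1500/well, incubated overnight, then treated with pinned compounds (dopamine as control) for 90 min at 37 degrees C. DiscoveRx reagent added for 30 - 60 minutes at room temperature; luminescence read.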
Giardia kill: Giardia lamblia killing; Giardia lamblia trophozoite viability; activity change, % at 7.66 µM, hits read low; 340,000 compounds, 0.15% hits; AID 540267; in the data active means activity change below about -80%; inconclusive means between about -30% and that limit;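 further: parasites exposed to compound for two days anaerobically before the ATP read; on the % scale 0 is the no-effect control and ±100 the full control effect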
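Anaerobic 48 hrs incubation at 37 deg C of 100 trophozoites/well with test compounds; ATPLite 1-Step luminescence, 15-30 min RT, reports cellular ATP as viability.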
B2AR arrestin: recruits beta-arrestin to the human beta2-adrenergic receptor. 330,000 compounds, 0.02% hits. beta-arrestin recruitment to beta2AR, cell-based reporter. Potency, µM (highest dose often 46.1 µM), for the others: top-dose activation, usual class: activators; active means well fitted activation curve with a large enough effect; inconclusive means small, poorly fitted or top-dose-only effect;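 further: potency means the concentration at half of the fitted maximal effect; 0% = DMSO controls and full agonism = EC100 isoproterenol or metaproterenol; nearly all actives have a fitted effect of over 65% in size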
Target sequence (P07550 whole entry, looked up): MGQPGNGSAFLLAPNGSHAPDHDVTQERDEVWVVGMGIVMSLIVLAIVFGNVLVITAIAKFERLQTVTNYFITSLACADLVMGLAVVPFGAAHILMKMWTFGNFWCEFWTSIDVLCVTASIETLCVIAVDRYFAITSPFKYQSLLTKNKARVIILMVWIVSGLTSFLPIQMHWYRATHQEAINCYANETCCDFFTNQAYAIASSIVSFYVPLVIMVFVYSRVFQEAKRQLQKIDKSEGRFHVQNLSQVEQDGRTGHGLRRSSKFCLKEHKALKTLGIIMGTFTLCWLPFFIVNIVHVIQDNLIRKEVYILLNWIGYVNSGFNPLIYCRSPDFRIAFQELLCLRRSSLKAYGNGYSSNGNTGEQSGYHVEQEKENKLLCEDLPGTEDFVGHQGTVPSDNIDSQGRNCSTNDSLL
* hit, by the source's call; ? = inconclusive; . = no result shown. This is a sample that favours compounds with a hit; in the whole collection about 2.8% have one here.

SMILES	DRD3 antagonist	D3 ag	Giardia kill	B2AR arrestin
CCN1CCN(S(=O)(=O)c2cc(OCC(=O)NC3CCCCC3)c(C)cc2Cl)CC1	-70*	-9	35	0%
OC1CN=C2CCCc3c2n(c2ccc(Cl)cc32)C1 (stereo not drawn)	-77*	-15	20	0%
CSc1ccc(OC2(C)CCN(Cc3ccc(-c4ccccn4)cc3)C2)cc1 (stereo not drawn)	-55*	1	.	.
CC(=O)n1cc(N(C(=O)CCl)c2ccc(C)cc2)c2ccccc21	-67*	-11	0	-1%
Cc1nn(CC(=O)NC2CC2)c(=O)c2cc3ccccc3n12	.	4	.	.
CC(C)S(=O)(=O)N1CCN(c2nc(-c3cccs3)nc3ccccc23)CC1	.	.	-7	.
Cn1c2cc(B(O)O)sc2c2cnn(Cc3ccc(F)cc3F)c(=O)c21	.	.	.	0%
CN(CCOC(=O)c1cccc(F)c1)Cc1ccccc1	-88*	-6	6	0%
COc1ccc(-c2noc(CN(C(=O)C(C)Oc3ccc(C)cc3)C(C)C)n2)cc1 (stereo not drawn)	.	3	.	.
Cc1ccc(-c2nn(-c3ccccc3)cc2/C=N/NS(=O)(=O)c2ccccc2)cc1	-54*	-10	-13	0%
COc1ccc(C(=O)CSc2nc(C)cc(=O)[nH]2)cc1	11	1	9	0%
CC12CCC=CC1C(c1ccc3ccccc3c1C=Cc1ccccc1)N(Cc1ccccc1)C2=O (stereo not drawn)	.	.	2	.
CN=c1sc(C(=O)Nc2cccc(Cl)c2)cc(=O)n1C	-51*	-8	-1	-1%
O=[N+]([O-])c1ccc(/C=N/n2cnc3ccccc32)s1	3	-2	?	0%
CCOC(=O)C1Cc2c([nH]c3ccccc23)CN1 (stereo not drawn)	-7	-4	-4	0%
COc1cc(COCC(O)CN2CCCCC2C)cc(OC)c1OC (stereo not drawn)	0	-6	-15	0%
CCCC[C@H]1CCCO[C@@](C(=O)NCc2ccccn2)(C(F)(F)F)C1	.	.	20	.
Cc1cc2oc(=O)cc(CN3CCC(C)CC3)c2cc1Cl	-52*	-4	-12	0%
CCCc1cc(=O)n2[nH]c(-c3ccco3)nc2n1	-14	43*	-8	-1%
O=C(N=Nc1c(O)[nH]c2ccccc12)c1ccc2c(c1)OCO2	-27	0	-82*	-1%
O/N=C/c1cc2ccccc2n1Cc1ccccc1F	-53*	-5	-6	0%
CC(C)C(=O)Nc1ccc2c(c1)nc(CCN1CCN(c3ccccn3)CC1)n2C	22	62*	-25	-1%
Cc1cc(/C=C(/C#N)c2nc3ccccc3[nH]2)c(C)n1-c1cc(C(=O)O)cc(C(=O)O)c1	-25	2	11	0%
CC(Oc1ccc2c3c(c(=O)oc2c1)CCCC3)C(=O)NCC1CCC(C(=O)O)CC1 (stereo not drawn)	20	7	11	0%
COc1ccc2c(C)c(C(=O)O)oc2c1	0	-6	-9	0%
SMILES	DRD3 antagonist	D3 ag	Giardia kill	B2AR arrestin
CC(=O)c1ccc(N2C(=O)N(Cc3cc(C)ccc3C)c3ccccc3S2(=O)=O)cc1	.	4	.	.
COc1c(Br)cc2c(C)c(C(=O)O)oc2c1Br	-15	33*	-14	0%
COc1ccc(-n2nc([N+](=O)[O-])c(=NCCc3ccc(C)cc3)n2O)cc1	-14	2	-93*	0%
COc1cc(C(=O)Nc2cccc(-c3nc4cc(C)cc(C)c4o3)c2)cc(OC)c1OC	41	52*	8	0%
CCCCn1nnc(NC(=S)NC(=O)c2ccc(-c3cccc(Cl)c3Cl)o2)n1	-71*	-23	-18	-1%
O=C(NCC(c1ccc(F)cc1)N1CCOCC1)c1nn(-c2ccccc2)c(=O)c2ccccc12 (stereo not drawn)	-83*	-24	6	0%
O=[N+]([O-])c1ccc(N/N=C/c2cccc(O)c2)cc1	?	-10	9	0%
CCc1ccccc1OC[C@@H](O)CN[C@H]1CCCc2ccccc21	-53*	-59	-15	0%
COc1ccc(OC)c(NC(=O)Cn2nc3c(cc2=O)CCCC3)c1	.	-2	.	.
CCCNC(=O)COC(=O)c1cccnc1Nc1ccccc1F	-13	2	4	0%
Cc1ccc(N2CC(C(=O)OCC(=O)c3ccc(F)cc3)CC2=O)cc1 (stereo not drawn)	10	7	4	0%
Cc1cc(N)ccc1N1CCCC1	-55*	-7	-4	0%
COc1ccc(-n2nc([N+](=O)[O-])c(=NCc3ccco3)n2O)cc1	-7	17	-5	0%
CCN1CCN(C(=O)C2CCN(Cc3nc(-c4cccc(Cl)c4)oc3C)CC2)CC1	-74*	-14	30	0%
COc1ccccc1C1CCN(Cc2cccc(C(=O)N3CCC(O)CC3)c2)CC1	-110*	-3	-26	0%
Cc1ccc2sc(N(CCN(C)C)C(=O)c3ccc4ccccc4c3)nc2c1C	-73*	0	9	0%
Cc1cc(Nc2cccc([N+](=O)[O-])c2)n2c(nc3ccccc32)c1C#N	-93*	4	7	0%
Nc1ccc(N2CCN(CCCCN3C(=O)C4CCCN4C3=O)CC2)cc1 (stereo not drawn)	-16	-4	-6	-1%
CN(C)c1ccc(P(=O)(CC(=O)N/N=C/c2ccc(C#N)cc2)OCCCl)cc1 (stereo not drawn)	-63*	-25	-11	0%
COc1cc(OC)c(-c2nn3c(-c4cc(C)[nH]n4)nnc3s2)cc1OC	.	.	11	.
CSc1ccc(-c2nc3ncccn3c2Nc2ccc(C)c(C)c2)cc1	.	8	.	.
CC(CN1CCN(CCOCCO)CC1)CN1c2ccccc2Sc2ccc(Cl)cc21 (stereo not drawn)	-117*	-7	.	.
O=c1oc2ccccc2c(Cl)c1CN1CCCCC1	-76*	-21	-9	-1%
O=C(Cn1c(=O)oc2cc(S(=O)(=O)N3CCCC3)ccc21)Nc1ccc(F)cc1F	.	-5	.	.
COc1cc(CN2CCC(C(=O)NC(c3ccc(-c4ccccc4)cc3)c3cnccn3)CC2)cc(OC)c1 (stereo not drawn)	-54*	-10	.	.
SMILES	DRD3 antagonist	D3 ag	Giardia kill	B2AR arrestin
CC(C)NCCCCOc1cccc(Br)c1	?	-38	7	-1%
Cc1ccc(NC(=O)Cn2cc(C(=O)c3ccco3)c3ccccc32)cc1C	.	11	.	.
CC(CN1CCCC1)OC(=O)c1cccc(F)c1 (stereo not drawn)	-5	-19	23	0%
C/C=C/c1cc(CN2CCN(c3ccc(OC)cc3)CC2)c(O)c(OC)c1	?	-24	3	-1%
O=[N+]([O-])c1ccc(Nc2ccc3ccccc3c2)nc1	-107*	-16	-4	0%
Cc1ccc(OCc2n[nH]c(=S)n2-c2ccc(Cl)cc2)cc1	-23	-10	-5	0%
O=C(NCC(c1ccc(F)cc1)N1CCOCC1)c1cccc(Br)c1 (stereo not drawn)	-9	40*	30	0%
Cc1nn(-c2ccccc2)c2nc(=O)n(-c3ccccc3)cc12	-65*	-1	0	0%
COc1ccc(-c2noc(-c3nnn(-c4ccc(C(C)C)cc4)c3C)n2)cc1OC	.	36*	.	.
COc1ccc(C)cc1NS(=O)(=O)c1cccc2nonc12	-52*	2	2	0%
